# Screens as filed in PubChem BioAssay.
# Giardia FBPA inh-1: qHTS Assay for Inhibitors of Fructose-1,6-bisphosphate Aldolase from Giardia Lamblia; A8B2U2; purified Giardia FBPA; Potency, µM (titrated, usually from 59.6 µM), without a hit: at the top dose activity, negative = inhibition, hits mostly inhibitors; 290,000 tested, 0.71% active; AID 2451, 2010; note: nearly all actives have a fitted effect of over 55% in size
#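 Giardia FBPA (40 nM reagent) was preincubated 10 min at RT with compound (up to 57.5 uM final), then substrate plus GAPDH/TPI/NAD/arsenate coupling system with diaphorase/resazurin was added; resorufin fluorescence (525/598 nm) was read after 20 min.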
# RE007 growth inh: qHTS Assay for Inhibitors of the HIV-1 protein Vpr. S. pombe RE007 Vpr strain, BacTiter-Glo ATP luminescence, 24 h. Potency, µM (series often up to 92.2 µM), without a hit: top-dose activity change, negative = less growth, usual class: inhibitors. 360,000 tested, 0.21% active; active = well fitted falling curve with a large enough effect; inconclusive = small, poorly fitted or top-dose-only effect; inactive = no such curve, though single readings can be large or run the other way; note: nearly all actives have a fitted effect of over 50% in size
#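 Fission yeast strain RE007, carrying one chromosomally integrated HIV-1 vpr copy, was seeded at OD 0.01 in PMG+AL medium with 23 nL pinned compound. After 24 h at 30 °C and 99% humidity, viability was read by BacTiter-Glo luminescence.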
# LmPK inhibitor: qHTS Assay for Inhibitors of Leishmania Mexicana Pyruvate Kinase (LmPK); 290,000 tested, 0.37% active; AID 1721, 2009; purified LmPK, Kinase-Glo ATP luminescence, 1 h; Potency, µM (titrated, usually from 57.5 µM), for inactives: top-dose activity change, negative = inhibition, usual class: inhibitors
# Target sequence (Q27686 whole entry, looked up): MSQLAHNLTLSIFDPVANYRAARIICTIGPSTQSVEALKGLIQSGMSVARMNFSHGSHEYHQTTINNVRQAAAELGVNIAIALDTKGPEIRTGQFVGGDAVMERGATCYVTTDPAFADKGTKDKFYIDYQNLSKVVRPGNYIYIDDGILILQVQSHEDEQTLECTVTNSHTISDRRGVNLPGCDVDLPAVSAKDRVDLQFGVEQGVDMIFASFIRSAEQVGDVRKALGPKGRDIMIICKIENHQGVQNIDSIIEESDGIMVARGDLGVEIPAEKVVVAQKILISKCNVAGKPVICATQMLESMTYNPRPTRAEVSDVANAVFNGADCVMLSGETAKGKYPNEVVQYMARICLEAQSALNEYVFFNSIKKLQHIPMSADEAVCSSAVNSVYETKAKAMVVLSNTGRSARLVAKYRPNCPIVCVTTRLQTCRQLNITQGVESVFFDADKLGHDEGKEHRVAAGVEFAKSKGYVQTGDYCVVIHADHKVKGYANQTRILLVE
#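 Pyruvate kinase activity monitored as ATP production (luciferase luminescence). Conditions: 0.1 nM enzyme, 0.5 mM PEP, 0.1 mM ADP, 1 h, RT; normalized against uninhibited and no-enzyme wells.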
# Tb PYK inh: qHTS of Trypanosoma Brucei Inhibitors | TbPYK enzyme, Kinase-Glo Plus ATP luminescence, 45 min | Potency, µM (doses to about 76.8 µM), for the others: top-dose activity, negative = inhibition, hits mostly inhibitors | 410,000 tested, 0.12% active | pyruvate kinase (Trypanosoma brucei), Q57TT1; note: nearly all actives have a fitted effect of over 50% in size
#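 ADP (130 uM final) triggers the TbPYK reaction after compound addition; incubation is 45 min at room temperature. Kinase-Glo Plus is then added and luminescence imaged. Normalized data are fitted to concentration-effect curves.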
# Giardia growth: qHTS Assay for Inhibitors of Fructose-1,6-bisphosphate Aldolase from Giardia Lamblia: Giardia lamblia growth inhibition. shares compounds with Giardia FBPA inh-1. Giardia lamblia trophozoite growth inhibition. Potency, µM (top dose mostly 57.5 µM), for the others: at the top dose activity change, negative = inhibition, hits mostly inhibitors. 1,500 tested, 5% active;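 note: trophozoites exposed to compound for 48 h at 37 °C; nearly all actives have a fitted effect of over 70% in size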
# Mammalian tox: qHTS Assay for Inhibitors of Fructose-1,6-bisphosphate Aldolase from Giardia Lamblia: Mammalian cellular toxicity; 1,500 tested, 4% active; mammalian cell viability counter-screen, qHTS; shares compounds with Giardia FBPA inh-1; Potency, µM (titrated, usually from 57.5 µM), for the others: top-dose viability change, negative = toxicity, most hits filed as inhibitors; AID 2786, 2010;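 note: Chinese hamster ovary cells used as mammalian cytotoxicity surrogate; viability measured as cellular ATP by luminescence; compound exposure lasted 48 h before reading; nearly all actives have a fitted effect of over 60% in size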
# Giardia FBPA inh-2: qHTS Assay for Inhibitors of Fructose-1,6-bisphosphate Aldolase from Giardia Lamblia: Primary screen confirmation. shares compounds with Giardia FBPA inh-1. purified Giardia aldolase enzyme activity, qHTS. Potency, µM (series often up to 57.5 µM), inactives show at the highest dose activity change, negative = inhibition, actives largely listed as inhibitors. 1,500 tested, 5% active; note: nearly all actives have a fitted effect of over 45% in size
# Rabbit aldolase: qHTS Assay for Inhibitors of Fructose-1,6-bisphosphate Aldolase from Giardia Lamblia: Rabbit FBPA Selectivity | shares compounds with Giardia FBPA inh-1 | Rabbit muscle FBPA enzyme inhibition, selectivity counter-screen | Potency, µM (highest dose often 57.5 µM), without a hit: at the highest dose activity, negative = inhibition, usual class: inhibitors | 1,500 tested, 4% active | AID 2794, 2010; note: nearly all actives have a fitted effect of over 60% in size
# GAPDH counter: qHTS Assay for Inhibitors of Fructose-1,6-bisphosphate Aldolase from Giardia Lamblia: Coupling assay counterscreen confirmation. shares compounds with Giardia FBPA inh-1. Potency, µM (series often up to 57.5 µM), for the others: at the highest dose activity change, negative = inhibition, hits mostly inhibitors. GAPDH coupling enzyme counterscreen, biochemical, qHTS. 1,500 tested, 6% active; note: nearly all actives have a fitted effect of over 55% in size
# * = called active by the depositor; ? = inconclusive; · = no result given; ! = not active in a repeat; [ ] = dose if it differs, or a comment. Shown are actives, neighbours in structure and some others; about 0.95% of the full set was active somewhere. Unless noted, calls come from the whole dose curve; as a rule, active = well fitted curve in the direction sought with a large enough effect; inconclusive = small, poorly fitted or top-dose-only effect, or another doubt; inactive = no such curve, though single readings can be large; an effect the other way counts as inactive or inconclusive. % is set by controls: 0 for no effect and ±100 for the full control effect; potency is the fitted concentration of half-maximal effect.
SMILES,Giardia FBPA inh-1,RE007 growth inh,LmPK inhibitor,Tb PYK inh,Giardia growth,Mammalian tox,Giardia FBPA inh-2,Rabbit aldolase,GAPDH counter
O=C(CCN1CCc2ccccc2C1)Nc1ccccc1,16µM*,16%,2%,-11%,26%,13%,-1%,-3%,7%
CN1C(=O)NC(=O)/C(=C\c2ccc([N+](=O)[O-])o2)C1=O,18µM*,-10%,-26%,?,?,-5%,?,?,?
O=[N+]([O-])c1ccc(O)c(/C=N/NC2=NS(=O)(=O)c3ccccc32)c1,8.9µM*,-9%,-6%,-24%,-6%[38.3 µM],-14%,?,1%,-16%
CCn1cc(Cl)c(C(=O)Nc2nccs2)n1,4µM*,-1%,-3%,2%,-8%[10.4 µM],-4%,1%,3%,8%
N#CC1=C2SCN(c3ccc(F)cc3)CN2C(=O)CC1c1cccc(F)c1 (stereo not given),7.1µM*,-8%,2%,?,12%,5%,-28%,?,-26%
CCN(c1ccccc1)S(=O)(=O)c1ccc(C(=O)Nc2nnc(CSC)o2)cc1,16µM*,3%,-6%,-17%,5%[10.4 µM],-3%,5%,18%,13%
O=C(Nc1nnc(C2=COCCO2)o1)c1ccc(S(=O)(=O)N2CCCCC2)cc1,16µM*,5%,2%[11.5 µM],9%,?,-9%,11%,16%,-1%
COC(=O)Nc1c(-c2ccccc2)nc2ccccn12,-4%,-5%,-6%,0%,·,·,·,·,·
O=S1(=O)CC/C(=N\O)c2ccccc21,5%,9%,1%,3%,·,·,·,·,·
O=C(Nc1nccs1)c1cnccn1,-20%,4%,2%,4%,·,·,·,·,·
Cc1cccc(Oc2nc3c(c(=O)n(C)c(=O)n3C)n2C)c1C,·,·,·,1%,·,·,·,·,·
Cc1cc(C)c(O)c(N)c1,20µM*,·,2%,·,-5%[10.4 µM],5%,?,?,-28%
CC(=O)N1CCN(CC(O)COc2ccc(Br)cc2)CC1 (stereo not given),28µM*,0%,1%,13%,?,8%,4%,13%,2%
CCCCn1c(NS(=O)(=O)c2ccccc2)c(C(=O)OCC)c2nc3ccccc3nc21,0.45µM*,0%,-1%,2%,-7%[38.3 µM],-5%,?,-25%,40µM*
CC(C(O)c1ccccc1)N(C)CCOC(c1ccccc1)c1ccccc1 (stereo not given),·,·,·,-2%,·,·,·,·,·
Cc1cccc(N(CC(=O)N/N=C/c2cc([N+](=O)[O-])ccc2Cl)S(C)(=O)=O)c1C,18µM*,-5%,1%,-4%,-3%[38.3 µM],1%,-16%,-17%,?
O=C(c1ccc(Br)cc1)c1cc2ccc(O)cc2oc1=O,1%,1%,-1%,-11%,·,·,·,·,·
S=C(Nc1ccccc1)Nc1nccs1,0.63µM*!,·,-4%,-2%,-27%[38.3 µM],20µM*,-4%,-8%,-6%
